PubChem BioAssay (NCI)
The panel holds about 79,000 compounds, 15% with a hit somewhere; the sample as a whole holds those more often. Active and inactive are the calls of the source. Cut-off read from the data, not from the text of the source: active = growth inhibition above about 70%; inactive = the rest.

Experiments:
[1] = NCI Yeast Anticancer Drug Screen. Data for the rad50 strain (AID 155);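 note: 0% = growth of vehicle-only cultures of the same strain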; conditions: S. cerevisiae rad50 strain growth inhibition, stronger effect = higher value
How it was run: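 Relative growth inhibition (compound vs vehicle) was measured in yeast with a defined repair-gene alteration.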

[2] = NCI Yeast Anticancer Drug Screen. Data for the mec2-1 strain (AID 157); conditions: S. cerevisiae mec2-1 strain, stronger effect = higher value
How it was run: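 Compounds were applied to mec2-1 yeast cells. Their growth was then compared with that of vehicle-treated cultures to give growth inhibition.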

[3] = NCI Yeast Anticancer Drug Screen. Data for the sgs1 mgt1 strain (AID 161);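 note: 0% = growth of cultures given vehicle only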; conditions: S. cerevisiae sgs1 mgt1 strain, stronger effect = higher value
How it was run: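 Yeast cells carrying a defined DNA-repair defect were exposed to test compounds. Growth inhibition was measured relative to vehicle-treated controls.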

[4] = NCI Yeast Anticancer Drug Screen. Data for the cln2 rad14 strain (AID 165);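 note: 0% = growth equal to vehicle treated cultures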; conditions: S. cerevisiae cln2 rad14 strain, stronger effect = higher value
How it was run: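 Strain: cln2 rad14 yeast, altered in cell cycle control and DNA damage repair. Read-out: growth inhibition vs vehicle.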

[5] = NCI Yeast Anticancer Drug Screen. Data for the bub3 strain (AID 167); conditions: S. cerevisiae bub3 mutant strain, stronger effect = higher value
How it was run: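 Screening used yeast with an engineered genetic alteration affecting cell cycle control. Compound-exposed cultures were compared with vehicle cultures, and reduced growth was taken as inhibition.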

[6] = NCI Yeast Anticancer Drug Screen. Data for the mlh1 rad18 strain (AID 175); conditions: S. cerevisiae mlh1 rad18 strain growth inhibition, stronger effect = higher value
How it was run: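 A repair-deficient yeast strain is exposed to test compound, and growth is scored relative to vehicle-treated controls.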

[7] = at 5.0 µM (retest, dose inferred, filed as 0.5)
[8] = at 50.0 µM (retest, dose inferred, filed as 5.0)

Measured: growth inhibition

CCOc1ccccc1NC(=O)/C(Cl)=C(\Cl)C(=O)O
active: [1]; [7] 100% | [1]; [8] 99% | [1]; at 50.0 µM 99% | [2]; [7] 100% | [2]; [8] 100% | [2]; at 50.0 µM 98.3% | [3]; [7] 100% | [3]; [8] 100% | [3]; at 50.0 µM 95.2% | [4]; [7] 100% | [4]; [8] 99% | [5]; [7] 100% | [5]; [8] 100% | [6]; [7] 100% | [6]; [8] 100% | [6]; at 50.0 µM 76%
inactive: [4]; at 50.0 µM 56.8% | [5]; at 50.0 µM 64.4%

Clc1ccc(/C=N/Nc2c3ccccc3nc3ccccc23)c(Cl)c1
active: [1]; [8] 84% | [1]; at 50.0 µM 86.4% | [2]; [8] 87% | [3]; [8] 83% | [3]; at 50.0 µM 87.8% | [5]; [8] 92% | [6]; [8] 87% | [6]; at 50.0 µM 85.4%
inactive: [1]; [7] -6% | [2]; [7] -11% | [2]; at 50.0 µM 46% | [3]; [7] -5% | [4]; [7] -47% | [4]; [8] 64% | [4]; at 50.0 µM 28.5% | [5]; [7] -12% | [5]; at 50.0 µM 60.4% | [6]; [7] 0%

O=C1NC(c2ccccc2)(c2cccs2)C(=O)N1C1c2ccccc2Oc2ccccc21 (configuration not stated)
inactive: [1]; [7] 0% | [2]; [7] -11% | [3]; [7] -18% | [4]; [7] -7% | [5]; [7] -5% | [6]; [7] 21%
active: [1]; [8] 87% | [1]; at 50.0 µM 90.3% | [2]; [8] 92% | [2]; at 50.0 µM 84.7% | [3]; [8] 92% | [3]; at 50.0 µM 91% | [4]; [8] 84% | [4]; at 50.0 µM 84.2% | [5]; [8] 91% | [5]; at 50.0 µM 86.8% | [6]; [8] 87% | [6]; at 50.0 µM 87.4%

CC(C)C1=CC23CCC4C(C)(C(=O)O)CCCC4(C)C2CC1c1c(O)ccc(O)c13 (configuration not stated)
inactive: [1]; [7] 30% | [3]; [7] 51% | [4]; [7] 28% | [5]; [7] 31%
active: [1]; [8] 98% | [1]; at 50.0 µM 99.3% | [2]; [7] 75% | [2]; [8] 100% | [2]; at 50.0 µM 99.3% | [3]; [8] 99% | [3]; at 50.0 µM 99.3% | [4]; [8] 98% | [4]; at 50.0 µM 99.2% | [5]; [8] 99% | [5]; at 50.0 µM 99.2% | [6]; [7] 81% | [6]; [8] 99% | [6]; at 50.0 µM 99%

CCc1n[nH]c(CC)c1CCCCCCOc1ccc(OC)cc1Cl
active: [1]; at 50.0 µM 83.8% | [2]; [8] 77% | [2]; at 50.0 µM 92.4% | [3]; [8] 73% | [3]; at 50.0 µM 92.2% | [4]; [8] 76% | [4]; at 50.0 µM 89.7% | [5]; [8] 83% | [5]; at 50.0 µM 89.2% | [6]; [8] 73% | [6]; at 50.0 µM 93.7%
inactive: [1]; [7] -8% | [1]; [8] 60% | [2]; [7] -15% | [3]; [7] -3% | [4]; [7] -28% | [5]; [7] -8% | [6]; [7] -11%

CC(C)NC(=O)OCCS(=O)c1c(Cl)c(Cl)nn1C (configuration not stated)
active: [1]; at 50.0 µM 98.8% | [2]; at 50.0 µM 99.2% | [4]; at 50.0 µM 97.7% | [5]; [8] 75% | [5]; at 50.0 µM 97% | [6]; at 50.0 µM 99%
inactive: [1]; [7] -15% | [1]; [8] 62% | [2]; [7] 11% | [2]; [8] 37% | [3]; [7] -5% | [3]; [8] 53% | [3]; at 50.0 µM 42.4% | [4]; [7] 1% | [4]; [8] 20% | [5]; [7] -4% | [6]; [7] -7% | [6]; [8] 56%

COc1cccc2c1C(=O)c1c(O)c3c(c(O)c1C2=O)C[C@@](O)(C(C)=O)C[C@@H]3OC1CC([N+]([O-])(Cc2ccccc2)Cc2ccccc2)C(O)C(C)O1 (some centres not stated)
active: [1]; [7] 79% | [1]; [8] 95% | [1]; at 50.0 µM 75.6% | [2]; [8] 87% | [3]; [8] 88% | [4]; [8] 70% | [5]; [8] 81% | [6]; [7] 70% | [6]; [8] 92%
inactive: [2]; [7] 30% | [2]; at 50.0 µM 23.9% | [3]; [7] 48% | [3]; at 50.0 µM 19.2% | [4]; [7] 23% | [4]; at 50.0 µM 22.2% | [5]; [7] 32% | [5]; at 50.0 µM 31.7% | [6]; at 50.0 µM 10.8%

COC(=O)c1cc(-c2ccc(C)cc2)c2c(=O)n(-c3ccccc3)[nH]c2n1
inactive: [1]; [7] 8% | [2]; [7] 5% | [3]; [7] -7% | [3]; [8] 51% | [3]; at 50.0 µM 51.1% | [4]; [7] 11% | [5]; [7] 4% | [5]; [8] 69% | [6]; [7] -3%
active: [1]; [8] 75% | [1]; at 50.0 µM 72.9% | [2]; [8] 71% | [2]; at 50.0 µM 94.9% | [4]; [8] 87% | [4]; at 50.0 µM 94.8% | [5]; at 50.0 µM 92.8% | [6]; [8] 85% | [6]; at 50.0 µM 85.9%

CCCCCCCCCCN1CCN(C(=O)OCC)CC1
active: [1]; at 50.0 µM 95% | [2]; [8] 77% | [2]; at 50.0 µM 72.2% | [3]; [8] 97% | [3]; at 50.0 µM 94.7% | [4]; at 50.0 µM 90.7% | [5]; [8] 80% | [5]; at 50.0 µM 95.8% | [6]; [7] 79% | [6]; [8] 91% | [6]; at 50.0 µM 89.2%
inactive: [1]; [7] 51% | [1]; [8] 68% | [2]; [7] 54% | [3]; [7] 67% | [4]; [7] 58% | [4]; [8] 67% | [5]; [7] 62%
